Results filed as inconclusive are left out. Calls of active or inactive are those of the source. The call rests on the fitted dose curve; in most records, active means well fitted inhibition curve with a large enough effect; inconclusive means small, poorly fitted or top-dose-only effect; inactive means flat fitted curve, though single readings scatter.
Potency means the concentration at half of the fitted maximal effect.

In the first test the test system is TAB113. Put plainly: qHTS profiling for inhibitors of Plasmodium falciparum proliferation (AID 504749). Further: nearly all actives have a fitted effect of over 60% in size. The note with it: P. falciparum in erythrocytes, SYBR Green DNA, 72 h; series mostly up to 28.7 µM. Put shortly:
(§1)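 Infected RBCs, 0.3% parasitemia/2.5% Hct final; cpd 72 h, 37 C, 5% CO2; lysis buffer with saponin/triton/SYBR Green I, o/n RT dark; FI 485/535; norm. to artemisinin (0.29 uM) and DMSO.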
A general note: In qHTS, concentration-response curves come from the screen itself.
As for `COC(=O)[C@H]1[C@H]2C[C@@H]3c4[nH]c5cc(OC)ccc5c4CCN3C[C@H]2C[C@@H](OC(=O)c2cc(OC)c(OC)c(OC)c2)[C@@H]1OC`, the Potency is 5.62 µM (active).
On to `OCCN1CCN(CCCN2c3ccccc3C=Cc3ccccc32)CC1`, for which the Potency is 6.31 µM (active).
The same measure, in the same setting: as for `C[C@]12CCC(=O)C=C1CC[C@@H]1[C@@H]2CC[C@@]2(C)[C@H]1CC[C@]2(O)C(=O)CO`, the entry is “inactive”; as for `CCCC(C(=O)OCCN(CC)CC)(c1ccccc1)c1ccccc1`, 10 µM (active); as for `CCn1ccnc1CC1COc2ccccc2O1` (configuration not stated), “inactive”.
The same measure, in the same setting: the result for `CN1CCN(C2=Nc3ccccc3Oc3ccc(Cl)cc32)CC1` reads “inactive”.
On the same count and under the same terms, as for `CN(C)CCOC(=O)COc1ccc(Cl)cc1`, the entry is “inactive”; as for `CCCCNc1ccc(C(=O)OCCN(C)C)cc1`, “inactive”; as for `c1cnc(N2CCN(Cc3ccc4c(c3)OCO4)CC2)nc1`, “inactive”.
As to `OC(CCN1CCCCC1)(c1ccccc1)C1CCCCC1` (configuration not stated), the Potency result is “inactive”.
For `COc1cc(C(=O)OCCCN2CCCN(CCCOC(=O)c3cc(OC)c(OC)c(OC)c3)CC2)cc(OC)c1OC`, the Potency is 11.2 µM (active).
Turning to `CCN(CC)CCCN(c1ccccc1)C1Cc2ccccc2C1`, the Potency is 3.98 µM (active).
As for `CC(=O)[C@]1(O)Cc2c(O)c3c(c(O)c2[C@@H](O[C@H]2C[C@H](N)[C@H](O)[C@H](C)O2)C1)C(=O)c1ccccc1C3=O`, the Potency is 4.47 µM (active).
In the case of `CC(=O)[C@@]1(O)CC[C@H]2[C@@H]3CCC4=CC(=O)CC[C@]4(C)[C@H]3CC[C@@]21C`, the Potency result was “inactive”.
On the same count and under the same terms, as for `O=c1[nH]c(=O)n([C@H]2C[C@H](O)[C@@H](CO)O2)cc1Br`, the entry is “inactive”; as for `Nc1nc(N)c2nc(-c3ccccc3)c(N)nc2n1`, “inactive”.
Still for that read-out and setting: the result for `COc1ccc(CN(CCN(C)C)c2ccccn2)cc1` reads “inactive”; that for `CC(N=C(NC#N)Nc1ccncc1)C(C)(C)C` (configuration not stated), “inactive”.
The same measure, in the same setting: as for `CCCCNc1c(C(=O)OCC)c(C)nc2c1cnn2CC`, the entry is “inactive”; as for `O=C(CCCN1CCC(O)(c2cccc(C(F)(F)F)c2)CC1)c1ccc(F)cc1`, 12.6 µM (active); as for `NC(N)=NC(=O)Cc1c(Cl)cccc1Cl`, “inactive”.

The next test relates to TAB165. Described as above. The note with it: P. falciparum in erythrocytes, SYBR Green DNA, 72 h; series mostly up to 28.7 µM. Put shortly: as §1
For `COC(=O)[C@H]1[C@H]2C[C@@H]3c4[nH]c5cc(OC)ccc5c4CCN3C[C@H]2C[C@@H](OC(=O)c2cc(OC)c(OC)c(OC)c2)[C@@H]1OC`, the Potency was 3.98 µM (active).
As to `OCCN1CCN(CCCN2c3ccccc3C=Cc3ccccc32)CC1`, the Potency is 5.62 µM (active).
Still for that read-out and setting: as for `C[C@]12CCC(=O)C=C1CC[C@@H]1[C@@H]2CC[C@@]2(C)[C@H]1CC[C@]2(O)C(=O)CO`, the entry is “inactive”; as for `CCn1ccnc1CC1COc2ccccc2O1` (configuration not stated), “inactive”.
On the same count and under the same terms, the result for `CN1CCN(C2=Nc3ccccc3Oc3ccc(Cl)cc32)CC1` reads “inactive”.
The same measure, in the same setting: the result for `CN(C)CCOC(=O)COc1ccc(Cl)cc1` reads “inactive”.
On to `C=CCc1ccccc1OCC(O)CNC(C)C` (configuration not stated), for which the Potency is 10 µM (active).
Same read-out and setting: the result for `CCCCNc1ccc(C(=O)OCCN(C)C)cc1` reads “inactive”.
Same read-out and setting: the result for `c1cnc(N2CCN(Cc3ccc4c(c3)OCO4)CC2)nc1` reads “inactive”; that for `OC(CCN1CCCCC1)(c1ccccc1)C1CCCCC1` (configuration not stated), “inactive”.
Still for that read-out and setting: as for `CCCN1C[C@H](CSC)C[C@@H]2c3cccc4[nH]cc(c34)C[C@H]21`, the figure is 14.1 µM (active); as for `COc1cc(C(=O)OCCCN2CCCN(CCCOC(=O)c3cc(OC)c(OC)c(OC)c3)CC2)cc(OC)c1OC`, 8.91 µM (active).
`CCN(CC)CCCN(c1ccccc1)C1Cc2ccccc2C1`: the Potency is 3.98 µM (active).
On the same count and under the same terms, the result for `CC(=O)[C@]1(O)Cc2c(O)c3c(c(O)c2[C@@H](O[C@H]2C[C@H](N)[C@H](O)[C@H](C)O2)C1)C(=O)c1ccccc1C3=O` reads 3.16 µM (active); that for `CC(=O)[C@@]1(O)CC[C@H]2[C@@H]3CCC4=CC(=O)CC[C@]4(C)[C@H]3CC[C@@]21C`, “inactive”.
For the molecule `O=c1[nH]c(=O)n([C@H]2C[C@H](O)[C@@H](CO)O2)cc1Br`, the Potency entry is “inactive”.
The same measure, in the same setting: the result for `C[n+]1cc2c3c(ccc2c2ccc4cc5c(cc4c21)OCO5)OCO3` reads “inactive”.
Same read-out and setting: the result for `Nc1nc(N)c2nc(-c3ccccc3)c(N)nc2n1` reads “inactive”; that for `COc1ccc(CN(CCN(C)C)c2ccccn2)cc1`, “inactive”.
With `CC(N=C(NC#N)Nc1ccncc1)C(C)(C)C` (configuration not stated), the Potency entry was “inactive”.
On the same count and under the same terms, the result for `CCOC(=O)C1=C(C)NC(C)=C(C(=O)OC)C1c1cccc([N+](=O)[O-])c1` (configuration not stated) reads 10 µM (active); that for `CNCCC(Oc1ccccc1OC)c1ccccc1` (configuration not stated), 11.2 µM (active); that for `CCCCCCCC/C=C\CCCCCCCC(=O)NCc1ccc(O)c(OC)c1`, 8.91 µM (active).
Consider `O=C(CCCN1CCC(O)(c2cccc(C(F)(F)F)c2)CC1)c1ccc(F)cc1`, for which the Potency is 7.94 µM (active).

The test system of another test is W2. The description is as above. The note with it: P. falciparum in erythrocytes, SYBR Green DNA, 72 h; series mostly up to 28.7 µM. Put shortly:
as §1
Consider `COC(=O)[C@H]1[C@H]2C[C@@H]3c4[nH]c5cc(OC)ccc5c4CCN3C[C@H]2C[C@@H](OC(=O)c2cc(OC)c(OC)c(OC)c2)[C@@H]1OC`, for which the Potency was 3.79 µM (active).
The same measure, in the same setting: the result for `OCCN1CCN(CCCN2c3ccccc3C=Cc3ccccc32)CC1` reads 1.51 µM (active); that for `C[C@]12CCC(=O)C=C1CC[C@@H]1[C@@H]2CC[C@@]2(C)[C@H]1CC[C@]2(O)C(=O)CO`, “inactive”.
The same measure, in the same setting: the result for `CCCC(C(=O)OCCN(CC)CC)(c1ccccc1)c1ccccc1` reads 7.57 µM (active); that for `CN(C)CCOC(=O)COc1ccc(Cl)cc1`, “inactive”; that for `C=CCc1ccccc1OCC(O)CNC(C)C` (configuration not stated), 2.39 µM (active).
Still for that read-out and setting: as for `NC(N)=N/N=C/c1c(Cl)cccc1Cl`, the figure is 12 µM (active); as for `CCCCNc1ccc(C(=O)OCCN(C)C)cc1`, “inactive”.
Consider `c1cnc(N2CCN(Cc3ccc4c(c3)OCO4)CC2)nc1`, for which the Potency result is “inactive”.
The same measure, in the same setting: the result for `OC(CCN1CCCCC1)(c1ccccc1)C1CCCCC1` (configuration not stated) reads 6.01 µM (active).
Still for that read-out and setting: as for `CN(C)CCCN1c2ccccc2Sc2ccccc21`, the figure is 0.572 µM (active); as for `CCCN1C[C@H](CSC)C[C@@H]2c3cccc4[nH]cc(c34)C[C@H]21`, 5.36 µM (active).
Still for that read-out and setting: as for `Brc1c(NC2=NCCN2)ccc2nccnc12`, the figure is 5.36 µM (active).
On to `COc1cc(C(=O)OCCCN2CCCN(CCCOC(=O)c3cc(OC)c(OC)c(OC)c3)CC2)cc(OC)c1OC`, for which the Potency was 3.01 µM (active).
Still for that read-out and setting: as for `CCC(=O)c1ccc2c(c1)N(CCCN(C)C)c1ccccc1S2`, the figure is 3.01 µM (active); as for `CCN(CC)CCCN(c1ccccc1)C1Cc2ccccc2C1`, 0.601 µM (active); as for `CC(=O)[C@]1(O)Cc2c(O)c3c(c(O)c2[C@@H](O[C@H]2C[C@H](N)[C@H](O)[C@H](C)O2)C1)C(=O)c1ccccc1C3=O`, 1.69 µM (active).
On to `CC(=O)[C@@]1(O)CC[C@H]2[C@@H]3CCC4=CC(=O)CC[C@]4(C)[C@H]3CC[C@@]21C`, for which the Potency result is “inactive”.
For `O=c1[nH]c(=O)n([C@H]2C[C@H](O)[C@@H](CO)O2)cc1Br`, the Potency entry is “inactive”.
Still for that read-out and setting: the result for `COc1ccc(CCN(C)CCCC(C#N)(c2cc(OC)c(OC)c(OC)c2)C(C)C)cc1OC` (configuration not stated) reads 2.39 µM (active).
On the same count and under the same terms, as for `COc1ccc(CN(CCN(C)C)c2ccccn2)cc1`, the figure is 7.57 µM (active).
In the case of `CC(N=C(NC#N)Nc1ccncc1)C(C)(C)C` (configuration not stated), the Potency entry is “inactive”.
`CNCCC(Oc1ccccc1OC)c1ccccc1` (configuration not stated): the Potency was 4.26 µM (active).
On the same count and under the same terms, as for `O=C(CCCN1CCC(O)(c2cccc(C(F)(F)F)c2)CC1)c1ccc(F)cc1`, the figure is 2.69 µM (active).
The same measure, in the same setting: the result for `CN1C[C@H](C(=O)N[C@]2(C)O[C@@]3(O)[C@@H]4CCCN4C(=O)[C@H](Cc4ccccc4)N3C2=O)C[C@@H]2c3cccc4[nH]cc(c34)C[C@H]21` reads 1.51 µM (active).
Same read-out and setting: as for `CN(C)CC/C=C1\c2ccccc2COc2ccccc21`, the figure is 1.2 µM (active); as for `NC(N)=NC(=O)Cc1c(Cl)cccc1Cl`, 6.75 µM (active).

The values are drawn from PubChem BioAssay (NCATS).
